Experimental data: the supplement of paper PMC8699584
± gives the standard deviation of the averaged measurements.

What was measured:
Molm13 = assay: cell viability relative to DMSO control (bortezomib = 0%); higher = less growth inhibition; settings: 10 nM; 72 h
How it was run: (§1)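 In duplicate runs, a library of 679 approved and investigational compounds in 384-well plates received acute myeloid leukemia cells at 1000 cells per well in 50 µL, with each compound at a single 10 nM dose for 72 h. CellTiter-Glo luminescence, read on an EnVision reader, served as the viability measure. Each plate was normalized by linear regression between DMSO-treated cells (100%) and positive-control-treated cells (0%).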

Mv4-11 = assay: as above; settings: 10 nM; 72 h
How it was run: as §1

Compound | cell viability (Molm13) | cell viability (Mv4-11)
Cc1cn(-c2cc(NC(=O)c3ccc(C)c(Nc4nccc(-c5cccnc5)n4)c3)cc(C(F)(F)F)c2)cn1 [Nilotinib] | 124 ± 9.8% | 108 ± 16%
C=CC(=O)Nc1cccc(Nc2nc(Nc3ccc(Oc4ccnc(C(=O)NC)c4)cc3)ncc2F)c1 | 114 ± 24% | 108 ± 9.3%
FC(F)(F)c1ccc(CNc2ccc(Cc3c[nH]c4ncccc34)cn2)cc1 | 76.9 ± 16% | 110 ± 3.2%
COc1cc(N2CCOCC2)ccc1Nc1ncc(F)c(Nc2ccccc2NS(C)(=O)=O)n1 | 98.1 ± 5.6% | 111 ± 4.2%
